Test results from the supplement of paper PMC11732987, “Enantioselective OTUD7B fragment discovery through chemoproteomics screening and high-throughput optimisation” (Communications Chemistry, 2025).

Legend:
Test in all cases: log2 ratio of Biotin-Ahx-Ub-VS probe labelling (fragment/DMSO); higher = less target engagement (more negative = stronger competition), active = hit call of the paper (q ≤ 0.05, log2 ratio ≤ -1)
Conditions in all cases: compound concentration: 200 uM; treatment time: 3 h
[1] = compound: CC(C)CN(C1CC1)C(=O)CCl
Summary of the method: (§1)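 Fragment (200 µM) or vehicle was incubated for 3 h with triplicate HEK293T lysate samples of 495 µg, which were then treated with Biotin-Ahx-Ub-VS at 0.5 µM final for 1 h. Labelled DUBs were enriched on NeutrAvidin, digested with LysC and trypsin, and analysed by diaPASEF LC-MS/MS. Values are average log2 fragment/vehicle ratios from an unpaired t-test on global-median-normalised Spectronaut label-free quantities, using proteins with ≥2 unique peptides.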

[2] = compound: CC(NC(=O)CCl)c1cccs1
Summary of the method: as §1

[3] = compound: CC1CCCCC1NC(=O)CCl
Summary of the method: as §1

[4] = compound: CC1CCCCN1C(=O)CCl
Summary of the method: as §1

[5] = compound: CC1CN(CC(C)O1)C(=O)CCl
Summary of the method: as §1

[6] = compound: CN(C1CCCCC1)C(=O)CCl
Summary of the method: as §1

[7] = compound: Cc1cc(NC(=O)CCl)no1
Summary of the method: as §1

[8] = compound: Cc1cccc(NC(=O)CCl)c1
Summary of the method: as §1

[9] = compound: Cc1nc(NC(=O)CCl)sc1C
Summary of the method: as §1

[10] = compound: Cc1nnc(NC(=O)CCl)s1
Summary of the method: as §1

[11] = compound: Cl.Cc1ncsc1CNC(=O)CCl
Summary of the method: as §1

[12] = compound: ClCC(=O)N1CCCCCCC1
Summary of the method: as §1

[13] = compound: ClCC(=O)NC1(CCCC1)C#N
Summary of the method: as §1

[14] = compound: ClCC(=O)NCC1CCC1
Summary of the method: as §1

[15] = compound: ClCC(=O)NCC1CCCO1
Summary of the method: as §1

[16] = compound: ClCC(=O)NCc1ccco1
Summary of the method: as §1

[17] = compound: ClCC(=O)Nc1cccc(Cl)c1
Summary of the method: as §1

[18] = compound: ClCC(=O)NC(C1CC1)C1CC1
Summary of the method: as §1

Measured: log2 ratio of Biotin-Ahx-Ub-VS probe labelling

FAM105A (UniProt Q9NUU6)
Sequence of UniProt Q9NUU6 (Q9NUU6 whole entry): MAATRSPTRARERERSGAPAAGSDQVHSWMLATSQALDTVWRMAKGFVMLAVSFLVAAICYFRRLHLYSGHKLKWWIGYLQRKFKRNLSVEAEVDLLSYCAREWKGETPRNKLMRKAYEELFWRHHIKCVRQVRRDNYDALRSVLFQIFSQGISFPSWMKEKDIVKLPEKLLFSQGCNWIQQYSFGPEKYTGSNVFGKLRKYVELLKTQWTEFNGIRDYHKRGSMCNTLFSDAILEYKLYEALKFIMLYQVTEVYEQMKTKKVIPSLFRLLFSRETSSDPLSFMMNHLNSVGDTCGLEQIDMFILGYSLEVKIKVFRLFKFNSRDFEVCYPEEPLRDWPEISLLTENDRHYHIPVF
inactive: [1] 0.277 | [2] 0.257 | [3] 0.116 | [4] 0.0605 | [5] 0.177 | [6] 0.232 | [7] -0.696 | [8] 0.176 | [9] 0.144 | [10] 0.133 | [11] -0.00706 | [12] -0.0484 | [13] 0.105 | [14] 0.185 | [15] -0.0373 | [16] 0.0935 | [17] 0.0436

USP8 (UniProt P40818)
Sequence of UniProt P40818 (P40818 whole entry): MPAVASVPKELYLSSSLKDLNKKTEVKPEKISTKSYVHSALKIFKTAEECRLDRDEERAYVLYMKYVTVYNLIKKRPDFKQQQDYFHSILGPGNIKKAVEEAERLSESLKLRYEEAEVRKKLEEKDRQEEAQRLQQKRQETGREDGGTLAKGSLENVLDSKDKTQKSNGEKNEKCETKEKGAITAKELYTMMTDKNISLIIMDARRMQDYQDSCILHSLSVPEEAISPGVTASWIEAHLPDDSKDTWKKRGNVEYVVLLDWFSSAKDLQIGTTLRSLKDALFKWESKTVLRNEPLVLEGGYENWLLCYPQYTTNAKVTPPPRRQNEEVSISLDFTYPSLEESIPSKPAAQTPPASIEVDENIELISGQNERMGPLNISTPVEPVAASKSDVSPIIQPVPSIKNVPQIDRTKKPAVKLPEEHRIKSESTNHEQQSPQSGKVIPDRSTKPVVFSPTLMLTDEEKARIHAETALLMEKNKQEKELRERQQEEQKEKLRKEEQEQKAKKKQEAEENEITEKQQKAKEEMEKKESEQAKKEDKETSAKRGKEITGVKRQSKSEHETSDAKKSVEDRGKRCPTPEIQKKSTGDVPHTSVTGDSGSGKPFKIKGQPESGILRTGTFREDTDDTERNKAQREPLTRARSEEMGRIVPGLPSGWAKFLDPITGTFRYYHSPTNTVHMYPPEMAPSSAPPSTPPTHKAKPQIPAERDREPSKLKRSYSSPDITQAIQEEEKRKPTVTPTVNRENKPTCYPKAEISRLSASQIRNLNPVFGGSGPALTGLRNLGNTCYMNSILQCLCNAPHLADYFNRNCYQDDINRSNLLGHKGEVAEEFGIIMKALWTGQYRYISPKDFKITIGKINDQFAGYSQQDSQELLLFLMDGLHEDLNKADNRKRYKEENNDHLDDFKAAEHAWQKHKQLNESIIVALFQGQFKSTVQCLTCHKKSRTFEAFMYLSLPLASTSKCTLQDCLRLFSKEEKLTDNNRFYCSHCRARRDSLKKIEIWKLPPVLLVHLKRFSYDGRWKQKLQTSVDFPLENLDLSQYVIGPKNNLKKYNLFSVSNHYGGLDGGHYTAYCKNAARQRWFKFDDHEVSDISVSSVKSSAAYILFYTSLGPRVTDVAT
inactive: [1] 0.058 | [2] -0.288 | [3] -0.13 | [4] -0.147 | [5] -0.531 | [6] -0.314 | [7] -0.16 | [8] -0.0703 | [9] -0.125 | [10] -0.197 | [11] -0.245 | [12] -0.233 | [13] -0.572 | [14] -0.442 | [15] 0.167 | [16] -0.538 | [17] -0.963

OTUD4 (UniProt Q01804)
inactive: [1] 0.0776 | [2] -0.761 | [3] -0.763 | [4] -0.46 | [5] -0.413 | [6] -0.109 | [7] 0.0839 | [8] -0.0534 | [9] -0.136 | [10] 0.02 | [11] -0.0939 | [12] -0.131 | [14] -0.397 | [15] 0.0366 | [16] -0.354 | [17] -0.972
active: [13] -2.71

USP46 (UniProt P62068)
Sequence of UniProt P62068 (P62068 whole entry): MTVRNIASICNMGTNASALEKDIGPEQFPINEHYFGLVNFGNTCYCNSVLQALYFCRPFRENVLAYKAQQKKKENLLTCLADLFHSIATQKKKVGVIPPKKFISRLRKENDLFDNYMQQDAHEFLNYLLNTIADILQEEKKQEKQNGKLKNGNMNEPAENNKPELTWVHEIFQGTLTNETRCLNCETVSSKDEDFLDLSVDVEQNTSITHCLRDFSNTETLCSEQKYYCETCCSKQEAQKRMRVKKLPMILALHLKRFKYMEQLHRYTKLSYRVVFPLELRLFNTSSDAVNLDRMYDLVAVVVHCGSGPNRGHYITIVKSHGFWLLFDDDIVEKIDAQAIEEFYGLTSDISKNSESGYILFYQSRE
inactive: [1] -0.0299 | [2] -0.0303 | [3] 0.206 | [4] -0.116 | [5] -0.0331 | [6] -0.248 | [7] -0.103 | [8] -0.0865 | [9] -0.0696 | [10] -0.323 | [11] 0.0828 | [12] -0.198 | [18] 0.045 | [13] 0.0653 | [14] 0.0564 | [15] 0.118 | [16] 0.0832 | [17] -0.509

UniProt O00487
Sequence of UniProt O00487 (O00487 whole entry): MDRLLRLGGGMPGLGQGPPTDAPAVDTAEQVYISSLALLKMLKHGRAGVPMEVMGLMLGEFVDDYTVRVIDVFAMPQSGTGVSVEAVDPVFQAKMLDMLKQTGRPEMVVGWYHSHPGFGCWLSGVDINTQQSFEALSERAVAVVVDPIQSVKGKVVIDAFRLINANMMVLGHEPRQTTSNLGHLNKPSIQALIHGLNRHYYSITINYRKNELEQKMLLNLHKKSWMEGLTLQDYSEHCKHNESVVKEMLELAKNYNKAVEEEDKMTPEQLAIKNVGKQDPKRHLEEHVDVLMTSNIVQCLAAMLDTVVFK
inactive: [1] -0.123 | [2] -0.134 | [3] -0.0855 | [4] -0.115 | [5] -0.19 | [6] -0.0571 | [7] 0.0118 | [8] -0.116 | [9] -0.0519 | [10] -0.139 | [11] 0.0936 | [12] -0.0818 | [13] -0.263 | [14] -0.192 | [15] -0.162 | [16] -0.0244 | [17] -0.0223

USP25 (UniProt Q9UHP3)
inactive: [1] -0.0734 | [2] -0.0952 | [3] -0.722 | [4] -0.62 | [5] -0.368 | [6] 0.0415 | [7] -0.392 | [8] -0.444 | [9] -0.307 | [10] -0.446 | [11] -0.133 | [12] -0.102 | [13] -0.276 | [14] -0.149 | [15] 0.0208 | [16] -0.419
active: [17] -1.21

USP19 (UniProt O94966)
Sequence of UniProt O94966 (O94966 whole entry): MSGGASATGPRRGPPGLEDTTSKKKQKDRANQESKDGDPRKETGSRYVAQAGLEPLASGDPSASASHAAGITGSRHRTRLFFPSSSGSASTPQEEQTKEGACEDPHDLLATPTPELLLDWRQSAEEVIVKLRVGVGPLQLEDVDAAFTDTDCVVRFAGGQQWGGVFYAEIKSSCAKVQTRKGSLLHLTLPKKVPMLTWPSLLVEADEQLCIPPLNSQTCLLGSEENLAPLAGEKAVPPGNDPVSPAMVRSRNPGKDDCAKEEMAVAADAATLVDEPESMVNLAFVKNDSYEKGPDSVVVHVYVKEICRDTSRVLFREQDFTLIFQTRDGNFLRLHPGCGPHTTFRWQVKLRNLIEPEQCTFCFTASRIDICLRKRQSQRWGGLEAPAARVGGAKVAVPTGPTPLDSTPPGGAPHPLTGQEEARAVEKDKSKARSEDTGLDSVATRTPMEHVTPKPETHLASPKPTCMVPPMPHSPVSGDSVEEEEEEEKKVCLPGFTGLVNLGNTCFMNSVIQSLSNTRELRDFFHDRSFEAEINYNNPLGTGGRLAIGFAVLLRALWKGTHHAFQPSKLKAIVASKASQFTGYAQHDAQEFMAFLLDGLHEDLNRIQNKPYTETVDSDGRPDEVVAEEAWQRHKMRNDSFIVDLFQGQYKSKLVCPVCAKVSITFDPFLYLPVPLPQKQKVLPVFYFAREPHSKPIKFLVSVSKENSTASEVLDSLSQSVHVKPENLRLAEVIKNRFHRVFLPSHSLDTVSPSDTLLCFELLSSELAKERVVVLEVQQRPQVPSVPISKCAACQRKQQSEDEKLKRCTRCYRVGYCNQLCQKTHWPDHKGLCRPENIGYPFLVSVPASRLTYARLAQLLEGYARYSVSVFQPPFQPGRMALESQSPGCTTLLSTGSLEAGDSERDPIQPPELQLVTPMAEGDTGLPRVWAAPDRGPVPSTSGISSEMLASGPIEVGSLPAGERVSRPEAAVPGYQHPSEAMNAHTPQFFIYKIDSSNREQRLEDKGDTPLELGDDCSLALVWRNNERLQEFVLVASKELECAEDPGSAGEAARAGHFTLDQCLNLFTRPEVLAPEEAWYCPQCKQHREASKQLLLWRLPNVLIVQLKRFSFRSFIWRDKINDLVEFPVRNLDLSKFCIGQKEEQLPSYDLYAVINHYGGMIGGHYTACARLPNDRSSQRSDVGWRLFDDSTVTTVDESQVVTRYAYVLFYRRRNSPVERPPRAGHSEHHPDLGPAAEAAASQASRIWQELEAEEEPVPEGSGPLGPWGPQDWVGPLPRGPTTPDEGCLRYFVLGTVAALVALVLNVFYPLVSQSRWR
inactive: [1] 0.00416 | [2] -0.0254 | [3] -0.108 | [4] -0.341 | [5] -0.267 | [6] -0.381 | [7] -0.558 | [8] -0.285 | [9] -0.171 | [10] -0.607 | [11] 0.00124 | [12] -0.175 | [18] -0.198 | [13] -0.0817 | [14] 0.0408 | [15] 0.0949 | [16] -0.207 | [17] -0.681

OTUB1 (UniProt Q96FW1)
Sequence of UniProt Q96FW1 (Q96FW1 whole entry): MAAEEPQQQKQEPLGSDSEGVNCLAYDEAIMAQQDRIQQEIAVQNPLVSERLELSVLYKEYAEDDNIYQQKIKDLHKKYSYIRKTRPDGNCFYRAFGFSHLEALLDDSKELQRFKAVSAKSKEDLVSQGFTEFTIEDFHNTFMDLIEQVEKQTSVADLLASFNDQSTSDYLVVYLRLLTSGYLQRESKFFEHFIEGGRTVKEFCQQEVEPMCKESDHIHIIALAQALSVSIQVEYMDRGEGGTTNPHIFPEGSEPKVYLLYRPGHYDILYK
inactive: [1] -0.0296 | [2] 0.137 | [3] -0.0525 | [4] -0.264 | [5] -0.26 | [6] 0.0388 | [7] 0.388 | [8] 0.123 | [9] 0.281 | [10] 0.165 | [11] -0.174 | [12] 0.116 | [18] 0.0718 | [13] -0.247 | [14] -0.422 | [15] 0.252 | [16] -0.0321 | [17] -0.286

UniProt P51784
Sequence of UniProt P51784 (P51784 whole entry): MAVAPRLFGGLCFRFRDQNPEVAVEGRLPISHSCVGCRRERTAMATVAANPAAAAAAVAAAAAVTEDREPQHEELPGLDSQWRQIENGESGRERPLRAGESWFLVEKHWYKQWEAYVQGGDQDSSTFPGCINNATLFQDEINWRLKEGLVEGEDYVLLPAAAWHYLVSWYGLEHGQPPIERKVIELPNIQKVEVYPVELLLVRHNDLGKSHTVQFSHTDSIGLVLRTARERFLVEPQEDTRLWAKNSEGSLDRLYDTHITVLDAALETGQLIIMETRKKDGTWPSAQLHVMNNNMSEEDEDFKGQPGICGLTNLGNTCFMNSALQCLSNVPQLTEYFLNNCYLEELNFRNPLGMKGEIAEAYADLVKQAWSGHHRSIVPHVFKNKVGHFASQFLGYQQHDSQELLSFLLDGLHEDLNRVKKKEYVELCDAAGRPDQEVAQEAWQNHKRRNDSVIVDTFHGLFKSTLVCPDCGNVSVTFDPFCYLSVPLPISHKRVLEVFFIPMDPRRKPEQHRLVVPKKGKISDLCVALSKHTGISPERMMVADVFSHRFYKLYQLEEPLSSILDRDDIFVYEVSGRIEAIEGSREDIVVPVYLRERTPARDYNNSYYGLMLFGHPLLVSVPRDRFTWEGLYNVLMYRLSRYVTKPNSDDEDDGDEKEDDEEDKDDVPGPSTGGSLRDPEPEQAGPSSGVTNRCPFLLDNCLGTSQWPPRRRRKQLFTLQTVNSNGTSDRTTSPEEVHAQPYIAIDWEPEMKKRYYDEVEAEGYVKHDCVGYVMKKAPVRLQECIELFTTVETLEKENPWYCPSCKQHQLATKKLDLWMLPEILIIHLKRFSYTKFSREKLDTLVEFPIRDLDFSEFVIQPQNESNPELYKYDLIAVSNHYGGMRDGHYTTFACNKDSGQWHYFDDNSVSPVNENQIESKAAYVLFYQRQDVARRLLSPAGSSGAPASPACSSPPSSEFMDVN
inactive: [1] -0.051 | [2] 0.138 | [3] 0.0474 | [4] -0.248 | [5] -0.0132 | [6] 0.0405 | [7] -0.202 | [8] -0.227 | [9] 0.0778 | [10] -0.209 | [11] 0.0993 | [12] -0.126 | [18] -0.304 | [13] -0.072 | [14] -0.102 | [15] 0.104 | [16] -0.104 | [17] -0.628
